Experimental data from PubChem BioAssay (Tox21).
Values joined by “and” are separate entries in the source; they are usually repeats but may differ in a detail not shown here. Identical values can stand only once. Inconclusive results are not listed. Some structures have more than one record in an assay (separate samples or runs), and their calls can disagree. Active and inactive are the calls of the source. Unless noted, the call rests on the fitted dose curve; in most records, active means well fitted curve in the direction sought with a large enough effect in the repeat runs; inconclusive means weak or mixed curves; inactive means no such curve, though single readings can be large; an effect the other way counts as inactive or inconclusive.

How the values were obtained:
[1] = target: Estrogen receptor beta (Homo sapiens) (UniProt Q92731); test: qHTS assay to identify small molecule antagonists of the estrogen receptor beta (ER-beta) signaling pathway (AID 1259378; active means well fitted inhibition curve with a large enough effect in the signal ratio in the repeat runs, not every such curve was filed as active; the % refers to the signal ratio); conditions: ER-beta-UAS-bla HEK293T, beta-lactamase FRET ratio, 16 h; series mostly up to 92.4 µM
Chain of Estrogen receptor beta (Homo sapiens) (Q92731 whole entry, looked up): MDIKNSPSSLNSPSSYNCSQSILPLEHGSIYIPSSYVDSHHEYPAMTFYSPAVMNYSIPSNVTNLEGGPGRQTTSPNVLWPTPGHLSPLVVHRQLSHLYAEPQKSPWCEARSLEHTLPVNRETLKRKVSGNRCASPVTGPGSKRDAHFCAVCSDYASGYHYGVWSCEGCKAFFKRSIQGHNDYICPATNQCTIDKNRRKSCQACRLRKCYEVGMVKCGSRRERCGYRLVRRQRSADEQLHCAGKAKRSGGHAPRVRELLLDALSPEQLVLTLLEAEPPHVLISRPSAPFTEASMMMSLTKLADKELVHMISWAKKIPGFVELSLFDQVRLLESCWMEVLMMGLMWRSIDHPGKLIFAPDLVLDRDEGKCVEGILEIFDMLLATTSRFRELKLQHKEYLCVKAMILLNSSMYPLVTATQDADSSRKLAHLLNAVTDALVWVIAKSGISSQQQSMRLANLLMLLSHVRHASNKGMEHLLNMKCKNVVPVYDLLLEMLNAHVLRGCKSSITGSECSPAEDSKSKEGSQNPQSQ
In short: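 ER-beta-UAS-bla HEK293T (GripTite) cells in 2% charcoal-stripped FBS medium were preincubated 6 hr at 37C, dosed with compound, then stimulated with 1 nM E2 (final) for 16 hr; beta-lactamase reporter read by B/G FRET fluorescence after 2 hr substrate loading.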

[2] = qHTS assay to identify small molecule agonists of the androgen receptor (AR) signaling pathway in the presence of an antagonist - cell viability counter screen (AID 1259379); conditions: MDA-kb2 viability, CellTiter-Fluor, 16 h; series mostly up to 92.4 µM; further: nearly all actives have a fitted effect of over 25% in size; further: potency means the concentration at half of the fitted maximal effect
In short: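 Fluorescence from CellTiter-Fluor, added after 15 hr and read 1 hr later, gave cell viability. Cells were MDA-kb2 exposed to compounds (15 concentrations) in the presence of 3.0uM nilutamide at 37C, 0% CO2.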

[3] = qHTS assay to identify small molecule agonists of the estrogen receptor beta (ER-beta) signaling pathway - cell viability counter screen (AID 1259380); conditions: ER-beta-bla HEK293T viability, CellTiter-Glo luminescence, 16 h; series mostly up to 92.4 µM; further: nearly all actives have a fitted effect of over 30% in size
In short: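 Same-well viability counter screen. Cells: ER-beta-UAS-bla HEK293T, plated 6 hr before compound, in 2% charcoal-stripped FBS. Compound exposure 16 hr, 37C; viability by CellTiter-Glo luminescence after 30 min at room temperature.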

[4] = target: Androgen receptor (Homo sapiens) (UniProt P10275); test: qHTS assay to identify small molecule agonists of the androgen receptor (AR) signaling pathway in the presence of an antagonist (AID 1259381; calls by dose curve; further: nearly all actives have a fitted effect of over 15% in size); conditions: MDA-kb2 MMTV-luciferase, AR agonist + nilutamide, 16 h; series mostly up to 92.4 µM
Chain of Androgen receptor (Homo sapiens) (P10275 whole entry, looked up): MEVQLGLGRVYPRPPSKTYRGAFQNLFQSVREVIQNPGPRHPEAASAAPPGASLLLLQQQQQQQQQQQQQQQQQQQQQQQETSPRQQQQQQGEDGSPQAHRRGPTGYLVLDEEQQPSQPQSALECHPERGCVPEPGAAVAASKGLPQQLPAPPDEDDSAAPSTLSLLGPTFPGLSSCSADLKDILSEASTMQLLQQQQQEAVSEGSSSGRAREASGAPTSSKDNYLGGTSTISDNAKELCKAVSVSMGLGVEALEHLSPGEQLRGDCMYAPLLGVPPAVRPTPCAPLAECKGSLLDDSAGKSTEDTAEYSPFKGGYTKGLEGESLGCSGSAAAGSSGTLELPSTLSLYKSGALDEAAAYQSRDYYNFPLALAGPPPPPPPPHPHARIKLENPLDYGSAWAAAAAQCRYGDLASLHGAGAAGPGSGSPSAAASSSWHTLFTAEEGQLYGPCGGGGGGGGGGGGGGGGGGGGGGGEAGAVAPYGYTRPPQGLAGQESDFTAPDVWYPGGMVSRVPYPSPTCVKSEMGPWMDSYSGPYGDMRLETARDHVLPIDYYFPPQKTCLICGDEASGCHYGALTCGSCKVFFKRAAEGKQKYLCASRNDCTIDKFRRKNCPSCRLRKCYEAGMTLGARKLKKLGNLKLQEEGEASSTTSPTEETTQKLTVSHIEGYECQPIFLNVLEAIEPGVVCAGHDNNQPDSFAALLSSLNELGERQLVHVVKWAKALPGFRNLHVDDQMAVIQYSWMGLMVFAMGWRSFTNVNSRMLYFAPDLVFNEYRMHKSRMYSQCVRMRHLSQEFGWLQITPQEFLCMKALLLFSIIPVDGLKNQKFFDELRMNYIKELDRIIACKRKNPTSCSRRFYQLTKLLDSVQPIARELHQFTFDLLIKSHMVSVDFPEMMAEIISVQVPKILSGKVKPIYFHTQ
In short: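 Cells are MDA-kb2 (human breast carcinoma, MMTV-luc, AR/GR responsive). Nilutamide is present at 3.0uM final throughout; compounds are added at 15 concentrations and incubated 16hr at 37C before ONE-Glo luminescence detection.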

[5] = qHTS assay to identify small molecule antagonists of the estrogen receptor beta (ER-beta) signaling pathway - cell viability counter screen (AID 1259382); conditions: ER-beta-UAS-bla HEK293T viability, CellTiter-Glo luminescence, 16 h; series mostly up to 92.4 µM; further: nearly all actives have a fitted effect of over 55% in size
In short: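 Following a 6 hr plating period, HEK293T cells carrying a UAS-driven beta-lactamase reporter under ER-beta control received compounds and 1nM E2 (final). After 16 hr at 37C and 2 hr substrate loading, CellTiter-Glo luminescence indicated viability.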

[6] = target: Estrogen receptor (Homo sapiens) (UniProt P03372); test: qHTS assay to identify small molecule agonists of the estrogen receptor alpha (ER-alpha) signaling pathway in the presence of an antagonist (AID 1259383; calls by dose curve; further: top concentration of the series differs between compounds; nearly all actives have a fitted effect of over 15% in size); conditions: VM7Luc4E2 cells, ERE-luciferase, +ICI-182,780, 22 h; series mostly up to 92.4 µM
Chain of Estrogen receptor (Homo sapiens) (P03372 whole entry, looked up): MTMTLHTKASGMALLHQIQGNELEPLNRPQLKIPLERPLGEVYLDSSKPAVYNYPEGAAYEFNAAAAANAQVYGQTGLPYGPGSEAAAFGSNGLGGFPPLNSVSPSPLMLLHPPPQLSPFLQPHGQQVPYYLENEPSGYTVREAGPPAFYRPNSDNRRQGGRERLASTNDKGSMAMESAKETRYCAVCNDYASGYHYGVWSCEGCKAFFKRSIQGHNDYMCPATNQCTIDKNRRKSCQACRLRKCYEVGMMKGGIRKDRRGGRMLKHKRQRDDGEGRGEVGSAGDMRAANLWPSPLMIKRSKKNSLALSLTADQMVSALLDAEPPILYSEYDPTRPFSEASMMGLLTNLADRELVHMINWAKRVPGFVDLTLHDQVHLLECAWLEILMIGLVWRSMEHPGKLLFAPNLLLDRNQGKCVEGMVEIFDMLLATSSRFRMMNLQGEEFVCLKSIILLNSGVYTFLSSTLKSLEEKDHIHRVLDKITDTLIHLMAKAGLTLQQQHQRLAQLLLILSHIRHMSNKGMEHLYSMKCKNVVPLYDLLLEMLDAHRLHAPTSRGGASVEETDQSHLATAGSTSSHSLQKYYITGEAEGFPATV
In short: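 Cells are hormone-deprived for 5 days (charcoal-stripped FBS, no phenol red), plated for 24hr, spiked with 10.0nM ICI-182,780, then dosed at 15 concentrations. After 22hr at 37C, ONE-Glo luminescence reports ERE-luciferase activity.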

[7] = qHTS assay to identify small molecule agonists of the estrogen receptor alpha (ER-alpha) signaling pathway in the presence of an antagonist - cell viability counter screen (AID 1259386); conditions: VM7Luc4E2 viability, CellTiter-Fluor fluorescence, 22 h; series mostly up to 92.4 µM;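 further: cells exposed to compounds for 22 h at 37 °C before the viability read; nearly all actives have a fitted effect of over 30% in size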; further: potency means the concentration at half of the fitted maximal effect
In short: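 Cells are starved of estrogens for 5 days in charcoal-stripped serum, seeded for 24hr and co-treated with ICI-182,780 (10.0nM final) and test compounds. After 22hr at 37C, viability is read as CellTiter-Fluor fluorescence.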

[8] = target: Progesterone receptor (Homo sapiens) (UniProt P06401); test: qHTS assay to identify small molecule agonists of the progesterone receptor (PR) signaling pathway (AID 1346784; calls by dose curve; further: nearly all actives have a fitted effect of over 30% in size); conditions: PR-UAS-bla HEK293T, beta-lactamase FRET ratio, 16 h; series mostly up to 92.4 µM
Chain of Progesterone receptor (Homo sapiens) (P06401 whole entry, looked up): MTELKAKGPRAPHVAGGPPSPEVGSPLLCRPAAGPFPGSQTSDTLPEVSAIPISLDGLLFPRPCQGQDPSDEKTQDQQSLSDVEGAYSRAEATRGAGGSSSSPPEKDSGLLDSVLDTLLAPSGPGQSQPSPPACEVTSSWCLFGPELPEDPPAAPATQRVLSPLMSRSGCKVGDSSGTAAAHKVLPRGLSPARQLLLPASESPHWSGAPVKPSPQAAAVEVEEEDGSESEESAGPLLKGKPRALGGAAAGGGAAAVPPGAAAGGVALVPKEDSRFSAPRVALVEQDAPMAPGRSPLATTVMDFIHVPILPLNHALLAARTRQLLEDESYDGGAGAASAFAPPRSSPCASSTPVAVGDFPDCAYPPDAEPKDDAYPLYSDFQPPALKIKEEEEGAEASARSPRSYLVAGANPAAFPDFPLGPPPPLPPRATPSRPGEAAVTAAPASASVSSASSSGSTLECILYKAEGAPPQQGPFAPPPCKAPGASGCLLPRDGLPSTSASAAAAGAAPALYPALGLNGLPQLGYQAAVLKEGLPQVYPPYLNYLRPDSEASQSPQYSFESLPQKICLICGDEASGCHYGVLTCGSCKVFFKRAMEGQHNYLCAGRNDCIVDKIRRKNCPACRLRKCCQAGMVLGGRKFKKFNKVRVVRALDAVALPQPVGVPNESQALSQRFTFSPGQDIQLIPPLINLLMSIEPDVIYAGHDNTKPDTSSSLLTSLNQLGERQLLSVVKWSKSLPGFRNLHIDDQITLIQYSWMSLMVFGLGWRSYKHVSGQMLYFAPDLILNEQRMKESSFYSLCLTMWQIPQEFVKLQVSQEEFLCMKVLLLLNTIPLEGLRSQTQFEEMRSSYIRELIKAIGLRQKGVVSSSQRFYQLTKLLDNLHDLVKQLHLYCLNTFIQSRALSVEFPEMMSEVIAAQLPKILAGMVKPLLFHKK
In short: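 PR-UAS-bla HEK 293T cells (beta-lactamase reporter under UAS) in 2% charcoal-stripped FBS, dosed with 23 nL compound after 6 hr, incubated 16hr at 37C. LiveBLAzer B/G FRET substrate added, fluorescence read after 2 hours.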

[9] = target: Progesterone receptor (Homo sapiens) (UniProt P06401); test: qHTS assay to identify small molecule antagonists of the progesterone receptor (PR) signaling pathway (AID 1346795; active means well fitted inhibition curve with a large enough effect in the signal ratio in the repeat runs, not every such curve was filed as active; the % refers to the signal ratio); conditions: PR-UAS-bla HEK293T, beta-lactamase FRET ratio, 16 h; series mostly up to 92.4 µM
In short: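 PR-UAS-bla HEK293T cells with beta-lactamase reporter under UAS control, in 2% charcoal-stripped FBS, treated with compounds plus 1 nM promegestone (R5020, final) for 16 hr at 37C. Read-out: FRET beta-lactamase substrate fluorescence after 2 hr at room temperature.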

[10] = qHTS assay to identify small molecule antagonists of the progesterone receptor (PR) signaling pathway - cell viability counter screen (AID 1346798); conditions: PR-UAS-bla HEK293T viability, CellTiter-Glo luminescence, 16 h; series mostly up to 92.4 µM; further: nearly all actives have a fitted effect of over 50% in size
In short: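 PR-UAS-bla HEK293T cells, 3,000/well in 2% charcoal-stripped FBS medium, dosed with compounds plus R5020 agonist and incubated 16 h at 37C. Viability then measured in the same wells by CellTiter-Glo luminescence after 30 min at RT.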

[11] = qHTS assay to identify small molecule agonists of the progesterone receptor (PR) signaling pathway - cell viability counter screen (AID 1346799; calls by dose curve; further: nearly all actives have a fitted effect of over 45% in size); conditions: PR-UAS-bla HEK293T viability, CellTiter-Glo luminescence, 16 h; series mostly up to 92.4 µM
In short: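 Counter screen in the PR-UAS-bla HEK293T wells (2% charcoal-stripped FBS, 16 h compound exposure at 37 C) after the bla read. CellTiter-Glo added, 30 min at room temperature, luminescence read as cell viability.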

[12] = qHTS assay to identify small molecule antagonists of the TGF-beta/Smad signaling pathway - cell viability counter screen (AID 1346824); conditions: SBE-bla HEK293T viability, CellTiter-Glo luminescence; series mostly up to 76.8 µM; further: nearly all actives have a fitted effect of over 50% in size
In short: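 SBE-bla HEK 293T cells were plated overnight at 37 C, then given compounds in DMSO plus TGF-beta1 (added as 0.25 ng/mL solution) for 5 hr. After the bla read, CellTiter-Glo was added to the same wells and luminescence read after 30 min at room temperature.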

[13] = qHTS assay to identify small molecule agonists of the TGF-beta/Smad signaling pathway - cell viability counter screen (AID 1346829); conditions: SBE-bla HEK293T viability, CellTiter-Glo luminescence, 5 h; series mostly up to 76.8 µM; further: top concentration of the series differs between compounds; nearly all actives have a fitted effect of over 45% in size
In short: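 Compound-treated SBE-bla HEK 293T cells (5 hr, 37 C) were assessed for viability with CellTiter-Glo in parallel with the reporter read.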

[14] = target: Thyrotropin-releasing hormone receptor (Homo sapiens) (UniProt P34981); test: qHTS assay to identify small molecule antagonists of the thyrotropin-releasing hormone receptor (TRHR) signaling pathway (AID 1346877; active means well fitted inhibition curve with a large enough effect in the repeat runs, not every such curve was filed as active); conditions: TRHR-HEK293, TRH-induced calcium fluorescence, antagonist mode; series mostly up to 51.3 µM
Chain of Thyrotropin-releasing hormone receptor (Homo sapiens) (P34981 whole entry, looked up): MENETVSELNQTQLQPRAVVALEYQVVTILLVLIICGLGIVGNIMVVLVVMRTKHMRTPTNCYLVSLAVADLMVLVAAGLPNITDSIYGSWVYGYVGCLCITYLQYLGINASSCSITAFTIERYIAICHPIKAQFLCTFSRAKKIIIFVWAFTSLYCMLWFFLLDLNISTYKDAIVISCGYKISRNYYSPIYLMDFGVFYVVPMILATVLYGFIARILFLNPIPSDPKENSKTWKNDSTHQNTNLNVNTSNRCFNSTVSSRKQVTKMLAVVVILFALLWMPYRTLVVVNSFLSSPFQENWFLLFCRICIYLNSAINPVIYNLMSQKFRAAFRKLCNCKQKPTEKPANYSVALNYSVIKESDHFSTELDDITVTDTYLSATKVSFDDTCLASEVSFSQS
In short: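 Cells (TRHR-HEK293) are plated and kept 18 h at 37 °C/5% CO2. A calcium-sensitive dye is added for 2 h, compound follows for 5 min at room temperature, and TRH is then given at 1 nM final.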

[15] = target: Thyrotropin-releasing hormone receptor (Homo sapiens) (UniProt P34981); test: qHTS assay to identify small molecule agonists of the thyrotropin-releasing hormone receptor (TRHR) signaling pathway (AID 1346891; calls by dose curve); conditions: TRHR-HEK293 calcium fluorescence, agonist mode; series mostly up to 57.6 µM
In short: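 HEK293 cells expressing TRHR plated 18 h at 37 C/5% CO2, calcium dye-loaded 2 h at 37 C, then compound added (agonist mode); kinetic calcium fluorescence read 3 min at 1 s intervals; 15 concentrations in triplicate.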

[16] = Human pregnane X receptor (PXR) small molecule agonists, qHTS cell viability counter screen (AID 1346977); conditions: PXR-Luc HepG2 viability, CellTiter-Fluor, 24 h; series mostly up to 92.4 µM; further: nearly all actives have a fitted effect of over 50% in size; further: potency means the concentration at half of the fitted maximal effect
In short: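 PXR-Luc HepG2 cells (2,000/well, 5% charcoal-stripped FBS) preincubated 5 hr, then exposed to compounds 24 hr at 37 C. Viability read in the same wells by CellTiter-Fluor fluorescence, reagent added at 23 hr, 1 hr incubation.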

[17] = Caspase-3/7 induction in HepG2 cells by small molecules, qHTS assay (AID 1346978); conditions: HepG2 caspase-3/7 activation, Caspase-Glo luminescence, 17 h; series mostly up to 92.4 µM; further: nearly all actives have a fitted effect of over 15% in size
In short: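 Wild-type HepG2 cells (2,000/well) were settled 5 h at 37 C, 5% CO2, then exposed to compounds in DMSO for 17 h. Caspase-3/7 activity was read by luminescence 30 min after adding Caspase-Glo 3/7 reagent at room temperature.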

[18] = qHTS assay to identify small molecule agonists or antagonists of the thyroid stimulating hormone receptor (TSHR) signaling pathway - wild type cell line counter screen (AID 1259384; calls by dose curve); conditions: HEK293 wild type, cAMP HTRF counter-screen, stronger effect = higher value; series mostly up to 92.4 µM
In short: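 Wild-type HEK293 cells were plated 18 h at 37 C/5% CO2, pin-dosed with compound plus Ro20-1724 medium, held 30 min at room temperature, then given cAMP-d2 and anti-cAMP-cryptate; fluorescence was read after 1 h. Fifteen concentrations, triplicate.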

[19] = target: Thyrotropin receptor (Homo sapiens) (UniProt P16473); test: qHTS assay to identify small molecule antagonists of the thyroid stimulating hormone receptor (TSHR) signaling pathway (AID 1259385; calls by dose curve; further: nearly all actives have a fitted effect of over 20% in size); conditions: TSHR-HEK293 cAMP HTRF, TSH-stimulated antagonist mode; series mostly up to 92.4 µM
Chain of Thyrotropin receptor (Homo sapiens) (P16473 whole entry, looked up): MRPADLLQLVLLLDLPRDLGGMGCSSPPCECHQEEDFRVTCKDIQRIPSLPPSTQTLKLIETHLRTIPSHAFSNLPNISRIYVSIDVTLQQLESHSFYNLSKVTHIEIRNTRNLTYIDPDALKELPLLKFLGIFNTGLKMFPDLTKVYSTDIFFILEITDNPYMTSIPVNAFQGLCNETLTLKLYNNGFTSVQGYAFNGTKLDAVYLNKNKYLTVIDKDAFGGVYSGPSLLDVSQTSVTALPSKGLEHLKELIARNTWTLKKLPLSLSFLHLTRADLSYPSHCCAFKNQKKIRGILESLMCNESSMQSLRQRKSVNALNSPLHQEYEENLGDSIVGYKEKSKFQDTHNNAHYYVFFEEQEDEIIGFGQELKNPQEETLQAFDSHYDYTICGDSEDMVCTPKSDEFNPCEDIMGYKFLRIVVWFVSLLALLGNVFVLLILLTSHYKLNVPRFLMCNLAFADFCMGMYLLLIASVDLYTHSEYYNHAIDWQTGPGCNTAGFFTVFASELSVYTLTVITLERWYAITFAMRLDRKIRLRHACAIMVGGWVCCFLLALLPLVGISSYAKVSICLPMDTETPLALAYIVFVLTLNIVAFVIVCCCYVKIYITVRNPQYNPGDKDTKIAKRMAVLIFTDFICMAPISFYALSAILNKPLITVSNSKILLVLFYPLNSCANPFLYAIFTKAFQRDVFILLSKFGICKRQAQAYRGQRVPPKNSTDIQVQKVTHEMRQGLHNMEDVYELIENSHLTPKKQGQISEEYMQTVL
In short: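 TSHR-HEK293 cells were plated and held 18 h at 37C/5% CO2, then given compound plus Ro20-1724 and stimulated with TSH at 1.5 ng/mL final. After 30 min at room temperature, cAMP was detected with cAMP-d2/anti-cAMP-cryptate (1 h) by fluorescence.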

[20] = qHTS assay to identify small molecule agonists of the TGF-beta/Smad signaling pathway (AID 1346859; active means well fitted activation curve with a large enough effect in the signal ratio in the repeat runs, not every such curve was filed as active; the % refers to the signal ratio); conditions: SBE-bla HEK293T, TGF-beta/Smad beta-lactamase reporter, 5 h; series mostly up to 76.8 µM
In short: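 SBE-bla HEK293T cells plated overnight, then compound exposure for 5 h at 37 C. Beta-lactamase reporter read with LiveBLAzer B/G FRET substrate after 2 h at room temperature, fluorescence at 405 nm excitation, 460/530 nm emission.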

Measured: Potency

O=C1CCCCC1
not listed: [18] | [19] | [20]
inactive: all other assays above

Cc1cc(=O)[nH]c(C(C)C)n1
inactive: all assays above

CC1Cc2ccccc2N1NC(=O)c1ccc(Cl)c(S(N)(=O)=O)c1 (stereo not drawn)
not listed: [4] | [7] | [20]
inactive: all other assays above

COCC(=O)O
not listed: [4] | [7] | [9] | [14] | [15] | [20]
inactive: all other assays above

OC1CCCC1
not listed: [4] | [7] | [20]
inactive: all other assays above

NCCNCCNCCNCCN
not listed: [6] | [9] | [14] | [15]
inactive: all other assays above

NS(=O)(=O)c1cc2c(cc1Cl)NC=NS2(=O)=O
not listed: [4] | [9] | [20]
inactive: all other assays above

Clc1cc(Cl)c(Cl)cc1Cl
not listed: [4] | [7] | [9] | [14] | [15] | [18] | [19] | [20]
inactive: all other assays above

CC1=CC[C@H]2C[C@@H]1C2(C)C
not listed: [4] | [7] | [9]
inactive: all other assays above

O=[N+]([O-])c1cc(N(CCO)CCO)ccc1NCCO
active: [2] 54.4 µM and 30.6 µM | [7] 34.3 µM and 27.3 µM | [16] 30.6 µM
not listed: [14] | [15] | [18] | [19] | [20]
inactive: all other assays above

CCOC(=O)[C@H](CCc1ccccc1)N[C@@H](C)C(=O)N1Cc2ccccc2C[C@H]1C(=O)O
not listed: [4] | [7] | [9] | [14] | [15] | [18] | [19]
inactive: all other assays above

CC(C)(C)C1CCC(O)CC1 (stereo not drawn)
not listed: [4] | [9]
inactive: all other assays above

CCCCC(CC)C(=O)OCCOCCOCCOC(=O)C(CC)CCCC (stereo not drawn)
inactive: all assays above

NCCc1ccc(O)c(O)c1
54.6 µM (active) and inactive: [2]
active: [16] 30.7 µM
27.4 µM (active) and inactive: [7]
not listed: [4] | [9] | [18] | [19] | [20]
inactive: all other assays above

NC(=O)/N=N/C(N)=O
not listed: [4] | [7] | [9] | [18] | [19]
inactive: all other assays above
